Records with an inconclusive call do not appear. Active and inactive are the calls of the source. Calls follow the shape of the dose curve; as a rule, active = well fitted curve in the direction sought with a large enough effect in the repeat runs; inconclusive = weak or mixed curves; inactive = no such curve, though single readings can be large; an effect the other way counts as inactive or inconclusive.
How the values were obtained:
[1] = qHTS RealTime-Glo MT Cell Viability Assay in HEK293 cells - 0 hour (AID 1224880); also: top concentration of the series differs between compounds; nearly all actives have a fitted effect of over 45% in size
In short: (§1)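 Luminescence, which tracks viable cell number through reduction of the prosubstrate to a NanoLuc substrate, was read over continuous 37 C culture. Cells (600/well) were premixed with reagent and rested 5 h before 23 nL of compound in DMSO was pinned.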

[2] = A CellTox Green Cytotoxicity Assay to monitor cytotoxicity in HEK293 cells - 32 hour (AID 1224881); also: nearly all actives have a fitted effect of over 40% in size
In short: (§2)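 Fluorescence from a DNA-binding dye excluded by viable cells was measured repeatedly in the same HEK293 wells (600 cells/well) during continuous compound exposure at 37 C. Each assay gives one read point: 0, 8, 16, 24, 32 or 40 h.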

[3] = A CellTox Green Cytotoxicity Assay to monitor cytotoxicity in HepG2 cells - 0 hour (AID 1224882); also: nearly all actives have a fitted effect of over 35% in size
In short: (§3)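 Real-time cytotoxicity: fluorescence of a cell-impermeant cyanine dye binding DNA of dead HepG2 cells, measured repeatedly (0–40 h) during compound exposure at 37 C. Cells seeded 600/well with reagent, dosed after 5 h.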

[4] = A CellTox Green Cytotoxicity Assay to monitor cytotoxicity in HepG2 cells - 32 hour (AID 1224883); also: nearly all actives have a fitted effect of over 50% in size
In short: as §3

[5] = A CellTox Green Cytotoxicity Assay to monitor cytotoxicity in HEK293 cells - 8 hour (AID 1224884); also: nearly all actives have a fitted effect of over 35% in size
In short: as §2

[6] = qHTS RealTime-Glo MT Cell Viability Assay in HepG2 cells - 16 hour (AID 1224885); also: nearly all actives have a fitted effect of over 50% in size
In short: (§4)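 Real-time, nonlytic viability: 600 HepG2 cells/well mixed with NanoLuc enzyme plus prosubstrate; 5 h settle, compound (DMSO) added by pintool; luminescence monitored over 40 h at 37 C.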

[7] = qHTS RealTime-Glo MT Cell Viability Assay in HEK293 cells - 24 hour (AID 1224886); also: top concentration of the series differs between compounds; nearly all actives have a fitted effect of over 50% in size
In short: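 Cells + reagent dispensed (600 cells/well, HEK293) → 5 h at 37 C/5% CO2 → 23 nL compound in DMSO pinned → 40 h at 37 C → luminescence read at 0, 8, 16, 24, 32, 40 h.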

[8] = qHTS RealTime-Glo MT Cell Viability Assay in HEK293 cells - 8 hour (AID 1224887); also: top concentration of the series differs between compounds; nearly all actives have a fitted effect of over 50% in size
In short: as §1

[9] = A CellTox Green Cytotoxicity Assay to monitor cytotoxicity in HEK293 cells - 16 hour (AID 1224888); also: nearly all actives have a fitted effect of over 35% in size
In short: as §2

[10] = qHTS RealTime-Glo MT Cell Viability Assay in HepG2 cells - 0 hour (AID 1224889); also: nearly all actives have a fitted effect of over 50% in size
In short: as §4

[11] = A CellTox Green Cytotoxicity Assay to monitor cytotoxicity in HepG2 cells - 8 hour (AID 1224890); also: nearly all actives have a fitted effect of over 45% in size
In short: as §3

[12] = qHTS assay to identify small molecule antagonists of the estrogen receptor alpha (ER-alpha) signaling pathway using the BG1 cell line in the presence of 0.1 nM 17-beta-estradiol - cell viability counter screen (AID 1259241); also: nearly all actives have a fitted effect of over 40% in size
In short: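 VM7Luc4E2 cells (endogenous full-length ER-alpha, 4xERE-luciferase), cultured 5 days in charcoal-stripped serum, exposed to compounds with 0.1 nM 17beta-estradiol (final) for 22 hr at 37C. Viability read in same wells as live-cell protease fluorescence after 30 min.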

[13] = target: Estrogen receptor (Homo sapiens) (UniProt P03372); experiment: qHTS assay to identify small molecule antagonists of the estrogen receptor alpha (ER-alpha) signaling pathway using the BG1 cell line in the presence of 0.1 nM 17-beta-estradiol (AID 1259244); also: nearly all actives have a fitted effect of over 50% in size
Sequence of Estrogen receptor (Homo sapiens) (P03372 whole entry, looked up): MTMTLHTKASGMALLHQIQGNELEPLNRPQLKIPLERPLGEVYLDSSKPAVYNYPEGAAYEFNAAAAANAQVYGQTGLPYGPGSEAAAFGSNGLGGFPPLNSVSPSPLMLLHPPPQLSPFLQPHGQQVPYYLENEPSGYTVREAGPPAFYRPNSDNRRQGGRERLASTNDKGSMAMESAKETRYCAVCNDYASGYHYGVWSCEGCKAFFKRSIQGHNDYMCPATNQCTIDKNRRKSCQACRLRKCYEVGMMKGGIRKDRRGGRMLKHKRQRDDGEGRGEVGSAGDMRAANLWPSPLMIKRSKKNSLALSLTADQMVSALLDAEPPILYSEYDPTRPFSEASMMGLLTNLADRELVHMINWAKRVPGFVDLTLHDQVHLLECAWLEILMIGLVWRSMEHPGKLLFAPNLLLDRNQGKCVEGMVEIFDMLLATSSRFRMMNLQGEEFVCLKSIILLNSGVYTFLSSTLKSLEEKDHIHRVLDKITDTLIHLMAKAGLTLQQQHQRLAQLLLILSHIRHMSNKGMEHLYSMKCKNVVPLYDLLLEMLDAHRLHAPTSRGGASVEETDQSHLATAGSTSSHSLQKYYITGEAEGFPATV
In short: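 Luciferase luminescence (ONE-Glo, 30 min at room temperature) was read after 22 hr at 37C exposure to compounds plus 17beta-estradiol at 0.1 nM final. Cells were VM7Luc4E2 with endogenous ER-alpha and an ERE-driven luciferase, pre-cultured 5 days in hormone-depleted medium.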

[14] = qHTS assay to identify small molecule HDAC inhibitors - cell viability counter screen (AID 1259365)
In short: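 Wild-type HCT-116 cells, 1,500/well, cultured overnight, then compound-treated 2 h at 37 C. Viability measured as ATP luminescence with CellTiter-Glo after 30 min at room temperature.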

[15] = qHTS assay to identify small molecule agonists of the sonic hedgehog signaling (Shh) pathway - cell viability counter screen (AID 1259366); also: nearly all actives have a fitted effect of over 50% in size; also: potency is read from the fitted curve at half-maximal effect
In short: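 NIH/3T3-derived Gli1-Luc reporter cells, 2,000 per well, received compound after 4 h and were treated about 23 h at 37C. Viability measured in the same wells by CellTiter-Fluor fluorescence after 1 h.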

[16] = qHTS assay to identify small molecule antagonists of the sonic hedgehog signaling (Shh) pathway - cell viability counter screen (AID 1259367); also: nearly all actives have a fitted effect of over 55% in size
In short: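 Fluorescence read-out (CellTiter-Fluor, 1 hr at 37C) taken after 23 hr compound treatment of 3T3 Gli1-Luc cells stimulated with conditioned medium. Cells were seeded at 2,000 per well and pre-incubated 4 hr.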

[17] = qHTS assay to identify small molecule antagonists of the androgen receptor (AR) signaling pathway using the MDA cell line in the presence of 0.5 nM R1881 - cell viability counter screen (AID 1259242); also: nearly all actives have a fitted effect of over 45% in size
In short: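 Live-cell protease activity was measured by CellTiter-Fluor fluorescence after 30 min. Before that, MDA-kb2 MMTV-luciferase cells had 16 hr at 37C without CO2, exposed to test compounds and 0.5 nM R1881 final.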

[18] = target: Androgen receptor (Homo sapiens) (UniProt P10275); experiment: qHTS assay to identify small molecule antagonists of the androgen receptor (AR) signaling pathway using the MDA cell line in the presence of 0.5 nM R1881 (AID 1259243); also: nearly all actives have a fitted effect of over 50% in size
Sequence of Androgen receptor (Homo sapiens) (P10275 whole entry, looked up): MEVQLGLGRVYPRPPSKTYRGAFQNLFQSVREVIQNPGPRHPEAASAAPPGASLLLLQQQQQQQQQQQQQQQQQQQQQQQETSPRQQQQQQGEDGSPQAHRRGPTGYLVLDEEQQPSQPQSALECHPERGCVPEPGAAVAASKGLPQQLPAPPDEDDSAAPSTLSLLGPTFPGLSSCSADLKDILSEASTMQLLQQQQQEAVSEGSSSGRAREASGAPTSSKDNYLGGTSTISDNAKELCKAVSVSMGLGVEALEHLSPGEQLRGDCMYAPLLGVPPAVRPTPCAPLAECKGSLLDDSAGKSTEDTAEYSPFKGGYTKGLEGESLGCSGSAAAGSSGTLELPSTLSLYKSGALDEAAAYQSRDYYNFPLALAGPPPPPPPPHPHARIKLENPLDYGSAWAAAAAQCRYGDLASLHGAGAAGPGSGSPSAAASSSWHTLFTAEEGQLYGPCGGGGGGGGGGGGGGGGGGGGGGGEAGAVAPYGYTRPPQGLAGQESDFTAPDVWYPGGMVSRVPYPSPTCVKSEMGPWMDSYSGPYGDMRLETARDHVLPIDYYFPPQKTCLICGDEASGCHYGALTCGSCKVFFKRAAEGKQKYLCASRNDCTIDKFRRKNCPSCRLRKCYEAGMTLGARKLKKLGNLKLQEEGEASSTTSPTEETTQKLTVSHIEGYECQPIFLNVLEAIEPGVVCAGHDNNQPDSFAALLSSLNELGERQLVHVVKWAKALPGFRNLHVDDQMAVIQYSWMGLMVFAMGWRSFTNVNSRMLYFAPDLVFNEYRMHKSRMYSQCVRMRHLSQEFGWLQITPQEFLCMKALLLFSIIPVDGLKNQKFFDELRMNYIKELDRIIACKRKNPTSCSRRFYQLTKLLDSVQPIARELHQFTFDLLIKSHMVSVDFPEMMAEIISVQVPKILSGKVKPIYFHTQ
In short: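 Luminescent reporter readout (ONE-Glo, 30 min, room temperature) after 16 hr co-treatment of MDA-kb2 cells with test compounds and 0.5 nM R1881 final, at 37C without CO2. The MMTV-driven luciferase responds to both AR and GR.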

[19] = qHTS assay to identify small molecule HDAC inhibitors (AID 1259364); also: nearly all actives have a fitted effect of over 45% in size; also: potency is read from the fitted curve at half-maximal effect; as to activity change, negative = inhibition: top concentration of the series differs between compounds
In short: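 Luminescence read after 30 min room-temperature HDAC-Glo incubation measures cellular class I/II HDAC activity. Compounds were applied for 2 hr at 37 C to HCT-116 wild-type cells seeded the day before.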
% is scaled to controls: 0 for no effect and ±100 for the full control effect.

CCOC(=O)CC(=O)c1ccccc1
inactive: Potency [1] | Potency [2] | outcome [3] | Potency [4] | Potency [5] | outcome [6] | Potency [7] | Potency [8] | outcome [9] | Potency [10] | outcome [11] | Potency [12] | Potency [13] | outcome [14] | Potency [15] | Potency [16]

Cc1cc(C(C)(C)C)c(O)c(C)c1CC1=NCCN1
inactive: Potency [1] | Potency [2] | outcome [3] | Potency [4] | Potency [5] | outcome [6] | Potency [7] | Potency [8] | outcome [9] | Potency [10] | Potency [12] | outcome [17] | Potency [18] | Potency [13] | Potency [19] | outcome [14] | Potency [15] | Potency [16]

C=C(C)C(=O)OCCOP(=O)(O)OCCOC(=O)C(=C)C
inactive: Potency [1] | Potency [2] | outcome [3] | Potency [4] | Potency [5] | outcome [6] | Potency [7] | Potency [8] | outcome [9] | Potency [10] | outcome [11] | Potency [12] | Potency [13] | Potency [19] | outcome [14] | Potency [15] | Potency [16]

NS(=O)(=O)c1ccc(NC(=O)CCC(=O)O)cc1
inactive: Potency [1] | Potency [2] | outcome [3] | Potency [4] | Potency [5] | outcome [6] | Potency [7] | Potency [8] | outcome [9] | Potency [10] | outcome [11] | Potency [12] | Potency [13] | Potency [19] | outcome [14] | Potency [15] | Potency [16]

COc1cc2c(cc1OC)[C@@H]1CC(=O)[C@@H](CC(C)C)CN1CC2
inactive: Potency [1] | Potency [2] | outcome [3] | Potency [4] | Potency [5] | outcome [6] | Potency [7] | Potency [8] | outcome [9] | Potency [10] | outcome [11] | Potency [12] | outcome [17] | Potency [13] | Potency [19] | outcome [14] | Potency [15] | Potency [16]

O=Cc1ccc(Cl)c(Cl)c1
inactive: Potency [1] | Potency [2] | outcome [3] | Potency [4] | Potency [5] | outcome [6] | Potency [7] | Potency [8] | outcome [9] | Potency [10] | outcome [11] | Potency [12] | Potency [19] | outcome [14] | Potency [15] | Potency [16]

CC(=O)c1ccc2c(c1)Cc1ccccc1-2
inactive: Potency [1] | Potency [2] | outcome [3] | Potency [4] | Potency [5] | outcome [6] | Potency [7] | Potency [8] | outcome [9] | Potency [10] | outcome [11] | Potency [12] | outcome [17] | Potency [13] | Potency [15] | Potency [16]
active: Potency [19] 27.3 µM

O=C(NCCN1CCOCC1)c1ccc(Cl)cc1
inactive: Potency [1] | Potency [2] | outcome [3] | Potency [4] | Potency [5] | outcome [6] | Potency [7] | Potency [8] | outcome [9] | Potency [10] | outcome [11] | Potency [12] | Potency [19] | outcome [14] | Potency [15] | Potency [16]

O=C(/N=N/C(=O)OCc1ccccc1)OCc1ccccc1
inactive: Potency [1] | Potency [2] | outcome [3] | Potency [4] | Potency [5] | outcome [6] | Potency [7] | Potency [8] | outcome [9] | Potency [10] | outcome [11] | Potency [12] | outcome [17] | Potency [13] | Potency [19] | Potency [15] | Potency [16]

CC(=O)/C=C/C1C(C)=CCC(C)C1(C)C (centres undefined)
inactive: Potency [1] | Potency [2] | outcome [3] | Potency [4] | Potency [5] | outcome [6] | Potency [7] | Potency [8] | outcome [9] | Potency [10] | outcome [11] | Potency [12] | outcome [17] | Potency [13] | Potency [19] | Potency [15] | Potency [16]

CCNC(=O)C1CC(C)CCC1C(C)C (centres undefined)
inactive: Potency [1] | Potency [2] | outcome [3] | Potency [4] | Potency [5] | outcome [6] | Potency [7] | Potency [8] | outcome [9] | Potency [10] | outcome [11] | Potency [12] | Potency [13] | Potency [19] | outcome [14] | Potency [15] | Potency [16]

C[Si](C)=O
inactive: activity change, negative = cytotoxicity [1] -1.57% [at 6.97 µM] | cytotoxicity increase [2] 10.3% [at 6.97 µM] | cytotoxicity [3] -2.11% [at 6.97 µM] | cytotoxicity increase [4] -6.59% [at 6.97 µM] | cytotoxicity increase [5] 1.88% [at 6.97 µM] | activity change, negative = cytotoxic [6] 0.315% [at 6.97 µM] | activity change, negative = cytotoxicity [7] 0.58% [at 6.97 µM] | activity change, negative = cytotoxicity [8] -1.9% [at 6.97 µM] | activity change [9] 1.45% [at 6.97 µM] | activity change, negative = cytotoxicity [10] 8.65% [at 6.97 µM] | cytotoxicity increase [11] -1.81% [at 6.97 µM] | activity change, negative = cytotoxicity [12] -11.4% [at 8.39 µM] | viability change, negative = cytotoxic [17] 2.02% [at 8.39 µM] | activity change, negative = inhibition [19] 1.64% [at 8.39 µM] | activity change, negative = cytotoxicity [14] 2.53% [at 8.39 µM] | viability change, negative = cytotoxic [15] -1.38% [at 8.39 µM] | viability change, negative = cytotoxic [16] 0.12% [at 8.39 µM]

O=C(c1ccc(O)cc1)c1ccc(O)c(O)c1O
active: Potency [15] 30.8 µM
inactive: Potency [1] | Potency [2] | outcome [3] | Potency [4] | Potency [5] | outcome [6] | Potency [7] | Potency [8] | outcome [9] | Potency [10] | outcome [11] | outcome [17] | outcome [14]

Cc1cc(Cl)c(C)cc1Cl
inactive: Potency [1] | Potency [2] | outcome [3] | Potency [4] | Potency [5] | outcome [6] | Potency [7] | Potency [8] | outcome [9] | Potency [10] | outcome [11] | outcome [17] | Potency [18] | Potency [19] | outcome [14] | Potency [15] | Potency [16]

OC[C@H](Cc1cccc(O)c1)[C@H](CO)Cc1cccc(O)c1
inactive: Potency [1] | Potency [2] | outcome [3] | Potency [4] | Potency [5] | outcome [6] | Potency [7] | Potency [8] | outcome [9] | Potency [10] | outcome [11] | Potency [12] | outcome [17] | Potency [19] | Potency [15]
